Most compounds without a hit are left out; they make up all but 0.92% or so of the library.
CIT2 TOR yeast: yeast TOR pathway CIT2-GFP modulation. S. cerevisiae CIT2-GFP strain, flow cytometry, 3 h; 100 means same as DMSO wells. GFP response vs DMSO, % at 10 µM. 0.065% of 320,000 active. AID 2029;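 active = GFP response relative to DMSO above a set limit, near the screen mean plus 3 SD, cut at about 150% in these data; inconclusive = Fewer than 70 cells measured for a yeast strain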;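 also: ratio of well median GFP fluorescence to mean of DMSO wells on the plate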
MEP2-GFP yeast: yeast TOR pathway MEP2-GFP modulation; S. cerevisiae MEP2-GFP strain, flow cytometry GFP, 3 h; 100% = DMSO control level; GFP response vs DMSO, % at 10 µM; 0.51% of 330,000 active; AID 2016;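 active = GFP response versus DMSO above a set limit, roughly screen mean plus 3 SD, cut at about 180% in these data; inconclusive = fewer than 70 cells counted for a yeast strain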;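 also: median GFP fluorescence of the barcode-gated MEP2-GFP cells per well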
LAP4 TOR yeast: alters LAP4-GFP fluorescence in TOR pathway yeast screen. S. cerevisiae LAP4-GFP multiplex, flow cytometry GFP, 3 h; median GFP as percent of DMSO wells. 0.34% of 320,000 active. GFP response vs DMSO, % at 10 µM;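 active = GFP response vs DMSO above a set limit, about the screen mean plus 3 SD, cut at about 150% in these data; inconclusive = under 70 cell events counted for the yeast strain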
RPL19A-GFP yeast: alters RPL19A-GFP fluorescence in TOR pathway yeast screen; S. cerevisiae RPL19A-GFP strain, flow cytometry, 3 h; active compounds read low; percent response vs DMSO, % at 10 µM; 0.3% of 330,000 active;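 active = percent response vs DMSO below 50%; inconclusive = fewer than 70 events counted for the yeast strain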;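 also: median channel GFP fluorescence of the barcoded RPL19A-GFP strain; ratio of sample median GFP to plate DMSO average so 100% = DMSO; lower means less RPL19A-GFP as with rapamycin TOR inhibition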
AGP1-GFP MLPCN: alters AGP1-GFP fluorescence in TOR pathway yeast screen | S. cerevisiae AGP1-GFP multiplex flow cytometry, 3 h; GFP as percent of DMSO wells | GFP response vs DMSO, % at 10 µM | 0.02% of 320,000 active;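 active = GFP response relative to DMSO above a set limit, near screen average plus 3 SD, cut at about 150% in these data; inconclusive = fewer than 70 cells counted for the yeast strain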;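 also: median GFP channel fluorescence of the gated AGP1 strain per well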
The depositor's hits bear a star; u = inconclusive; x = no result shown; [ ] = another dose, or the depositor's remark.

SMILES	CIT2 TOR yeast	MEP2-GFP yeast	LAP4 TOR yeast	RPL19A-GFP yeast	AGP1-GFP MLPCN
Cc1cc(C)c(NC(=O)CNC(=O)COC(=O)Cc2ccccc2C)c(C)c1	93.8	111.1	111.7	103.3	102.1
Cc1ccc(NC(=O)/C(C#N)=C/c2ccc(C)s2)c(C)c1	u	467.7*[may fluoresce violet]	114.6	55.8	u
COc1cccc(OCc2nnc(SCC(=O)OC3CCCCC3)n2C)c1	u	227.8*[may fluoresce violet]	90.1	62.9	u
COc1ccc(CN2CCN(c3ncccn3)CC2)c(C)c1C	137.9	188.7*	135.2	89.0	109.8
O=C1CSC(c2cn(-c3ccccc3)nc2-c2ccc3c(c2)OCCO3)N1CCN1CCOCC1 (stereo unspecified)	u	351.3*[may fluoresce violet]	95.1	37.4*[may fluoresce violet]	27.9
COCCN(C(=S)Nc1cccc(C)c1)C(C)c1cccnc1 (stereo unspecified)	96.6	105.4	112.6	105.6	115.6
CC(=O)Oc1ccc(/C=C(\NC(=O)c2ccco2)C(=O)Nc2ccc(C(C)=O)cc2)cc1	u	532.3*[may fluoresce violet]	91.9	61.9	14.5
CC(C)(C)NC(=O)CN(C(=O)CCC(=O)Nc1nccs1)c1ccc(F)cc1	116.3	271.9*	109.7	96.3	85.4
O=c1cc(N2CCc3ccccc3C2)[nH]c(=O)n1C1CCCCC1	u	197.9*[may fluoresce violet]	99.5	61.4	x
O=C(Nc1nccs1)C(F)(F)C(F)(F)C(F)(F)C(=O)Nc1nccs1	u	u	97.3	31.1*[may fluoresce violet]	u
COc1ccc2ccccc2c1/C=N/Nc1cccc(C(=O)O)c1	91.6	113.7	166.4*	102.1	91.0
CC(=O)Nc1ccc(S(=O)(=O)Nc2ccccc2C(=O)N2CCCCC2)cc1	95.5	104.2	99.9	96.9	94.6
COCCNC(=O)C(=O)Nc1cc2c3c(c1)CC(=O)N3CCC2	u	226.3*[may fluoresce violet]	89.1	61.1	18.2
O=C1CCC([N+](=O)[O-])C(c2ccc(Cl)cc2)N1 (stereo unspecified)	u	u	u	42.9*[may fluoresce violet]	u
CCN(CC)CCCN1C(=O)C2C(C(=O)Nc3ccc(C(C)C)cc3)C3C=CC2(O3)C1C(=O)NC1CCCCC1 (stereo unspecified)	104.7	99.1	92.5	103.3	102.2
C=CCN(Cc1ccco1)S(=O)(=O)c1ccc(Cl)cc1	155.6*[may fluoresce green]	110.7	102.1	88.8	116.1
CC(C)(C)NC(=O)C(c1ccncc1)N(C(=O)c1csnn1)c1cccc2ccccc12 (stereo unspecified)	114.8	109.5	104.2	111.7	117.3
C[C@H](NC(=O)c1ccco1)C(=O)N1CCCC1	88.5	91.6	80.5	93.1	85.4
Cn1c(SCCN2CCCC2)nnc1C1CCN(S(=O)(=O)c2ccc(F)cc2)CC1	104.8	104.4	97.3	104.6	102.4
Cc1ccc(N2CCN(C(=O)NC3CCCCC3)CC2C)cc1 (stereo unspecified)	92.2	94.6	91.8	94.6	103.3
Cc1cccc(OCC(=O)Nc2ccc3c(C)cc(=O)oc3c2)c1	91.6	89.0	82.8	94.9	85.4
CCS(=O)(=O)N1CCN(S(=O)(=O)c2ccc3c(c2)OCCO3)CC1	u	u	114.5	40.4*[may fluoresce violet]	u
Cc1oc(C(C)(C)C)cc1C(=O)Nc1ccc(N2CCOCC2)cc1	111.3	112.2	108.0	108.4	103.7
O=S1(=O)N=C(N2CCc3ccccc3C2)c2ccccc21	u	335.6*[may fluoresce violet]	87.2	42.9*[may fluoresce violet]	u
O=S1(=O)N=C(N2CCCc3ccccc32)c2ccccc21	89.4	103.6	95.7	99.0	93.6
SMILES	CIT2 TOR yeast	MEP2-GFP yeast	LAP4 TOR yeast	RPL19A-GFP yeast	AGP1-GFP MLPCN
N#CC(C#N)=Cc1c[nH]c(=O)c(C#N)c1Nc1ccccc1	u	266.4*[may fluoresce violet]	103.9	61.1	u
COc1ccc(NC(=O)c2ccc(-c3ccc([N+](=O)[O-])cc3)o2)cc1	90.3	100.7	111.0	94.7	100.5
CN(C(=O)COC(=O)c1cc(S(=O)(=O)N2CCOCC2)ccc1F)C1CCS(=O)(=O)C1 (stereo unspecified)	98.4	104.8	116.0	106.2	110.3
O=C(NNS(=O)(=O)c1ccccc1)c1cnn(-c2ccccc2)c1-n1cccc1	u	196.3*[may fluoresce violet]	100.5	78.8	x
Cn1c(=O)c2c(ncn2CC(=O)Nc2nc(-c3ccccc3Cl)cs2)n(C)c1=O	u	209.9*[may fluoresce violet]	69.0	13.4*[may fluoresce violet]	u
CCCCn1nc(-c2ccccc2)c2nc3ccccc3nc21	u	426.1*[may fluoresce violet]	92.7	16.9*[may fluoresce violet]	u
N#Cc1nc(/C=C/c2ccccc2)oc1NCCCN1CCOCC1	109.2	104.9	118.6	103.2	114.5
CCNC(=S)NNC(=O)c1cc(-c2ccc(OCC)cc2)nc2ccccc12	u	361.3*[may fluoresce violet]	97.7	22.2*[may fluoresce violet]	u
CC(=O)COc1ccc2c(C)c(C)c(=O)oc2c1	98.3	97.8	99.1	x	97.4
